In the library only some 5.7% were active in any assay of this set; here they are far more common.
DAX1 inh-1 = DAX1 (NR0B1) inhibitors, primary screen, cell-based, HEK293, Gal4-DAX1, luciferase luminescence. actives 0.99% (n = 340,000). inhibition, % at 6.75 µM. HEK293 Gal4-DAX1 luciferase reporter. Nuclear receptor subfamily 0 group B member 1 (Homo sapiens), P51843;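 active means inhibition above the mean over all tested compounds plus 3 SD, cut at about 4.2% in these data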;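 further: 0% = DAX1-transfected cells with DMSO and 100% = empty-vector control cells with DMSO; inhibition shows as a rise in luminescence from relieved DAX1 repression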
AHR act = AHR activators, primary screen, cell-based, luminescence, luciferase reporter, human; actives 2.5% (n = 320,000); AHR-responsive luciferase reporter cells; activation, % at 5 µM; Aryl hydrocarbon receptor (Homo sapiens), P35869; in the data active means activation above about 47%;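 further: 0% = vehicle wells and 100% = reference agonist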
Target sequence (P35869 whole entry, looked up): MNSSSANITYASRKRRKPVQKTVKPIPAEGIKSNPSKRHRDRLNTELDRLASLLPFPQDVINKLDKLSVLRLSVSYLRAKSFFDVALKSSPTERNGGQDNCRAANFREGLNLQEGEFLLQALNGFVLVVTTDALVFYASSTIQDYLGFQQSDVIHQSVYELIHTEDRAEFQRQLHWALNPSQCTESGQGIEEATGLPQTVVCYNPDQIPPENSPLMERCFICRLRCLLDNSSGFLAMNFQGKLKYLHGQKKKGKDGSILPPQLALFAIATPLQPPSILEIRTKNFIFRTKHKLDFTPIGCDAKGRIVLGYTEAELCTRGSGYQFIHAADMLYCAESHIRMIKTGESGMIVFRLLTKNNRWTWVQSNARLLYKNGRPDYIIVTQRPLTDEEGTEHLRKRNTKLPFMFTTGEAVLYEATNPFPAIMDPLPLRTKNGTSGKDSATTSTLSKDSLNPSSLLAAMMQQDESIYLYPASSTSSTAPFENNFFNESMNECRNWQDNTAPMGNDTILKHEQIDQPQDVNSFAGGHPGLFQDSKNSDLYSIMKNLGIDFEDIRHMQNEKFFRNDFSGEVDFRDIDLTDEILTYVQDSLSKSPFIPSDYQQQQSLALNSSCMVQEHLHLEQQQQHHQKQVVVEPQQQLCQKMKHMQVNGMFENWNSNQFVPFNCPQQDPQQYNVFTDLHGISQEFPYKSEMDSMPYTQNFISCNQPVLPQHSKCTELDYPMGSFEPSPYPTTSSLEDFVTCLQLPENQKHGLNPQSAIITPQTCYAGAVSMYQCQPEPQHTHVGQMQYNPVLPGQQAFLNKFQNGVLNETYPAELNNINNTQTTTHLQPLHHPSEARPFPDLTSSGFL
DAX1 inh-2 = DAX1 (NR0B1) inhibitors on StAR promoter, primary screen, cell-based, luminescence, SF-1 (NR5A1), full-length DAX-1 | HEK293T StAR-luciferase reporter, SF-1/DAX-1 repression relief | inhibition, % at 6.8 µM | actives 1.1% (n = 370,000);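 active means inhibition above the mean over all tested compounds plus 3 SD, cut at about 3.6% in these data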;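 further: 0% = DAX-1 cells with DMSO and 100% = cells lacking DAX-1 with DMSO; higher inhibition means more luminescence from relief of DAX-1 repression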
hcDAF-12 act = H. contortus DAF-12 nuclear receptor activators, primary screen, cell-based, luminescence, HEK293, lit1-tk-luc reporter. HEK293 hcDAF-12 lit1-tk-luc reporter; 0% DMSO, 100% Δ7-dafachronic acid. activation, % at 6.8 µM. actives 1.4% (n = 370,000);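 active means activation above the mean of all tested compounds plus 3 SD, cut at about 5.5% in these data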;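 further: 100% = response to 3 µM Δ7-dafachronic acid high control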
ssDAF12 agonist = S. stercoralis DAF-12 nuclear receptor activators, primary screen, cell-based, luminescence, HEK293, GRIP1 co-expression, lit1-tk-luc. HEK293 ssDAF-12/GRIP1 lit1-tk-luc reporter; % of 3 µM dafachronic acid response. activation, % at 6.8 µM. actives 1% (n = 370,000);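 active means activation above the mean over all tested compounds plus 3 SD, cut at about 0.9% in these data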;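 further: 0% = DMSO-only wells and 100% = 3 µM delta7-dafachronic acid wells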
hgDAF-12 ag = H. glycines DAF-12 receptor agonists, primary screen, cell-based, luminescence, HEK293, GAL4 fusion, UAS-luciferase; Nuclear hormone receptor DAF-12 (Heterodera glycines), GAL4 fusion; HEK293 GAL4-hgDAF12 UAS-luciferase reporter, agonist luminescence; normalized to butyrate control; activation, % at 6.8 µM; actives 1.8% (n = 370,000); AID 687014, 2013;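 active means activation above a cutoff set at the mean of all screened compounds plus 3 SD, cut at about 10% in these data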;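 further: 0% = DMSO wells and 100% = sodium butyrate wells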
* hit, by the source's call; . = no result shown.

SMILES	DAX1 inh-1	AHR act	DAX1 inh-2	hcDAF-12 act	ssDAF12 agonist	hgDAF-12 ag
O=C(c1ccc(N2CCCCC2)c([N+](=O)[O-])c1)N1CCC2(CC1)OCCO2	5.1*	-0.6	-0.8	-1.5	-1.8	-1.2
N[C@@H](Cc1c[nH]c2ccccc12)c1nnc(SCc2ccc(F)cc2)o1	-0.7	.	0.0	-0.3	-1.2	1.3
CCn1c(=O)cc(OCC(=O)N2CCC3(CC2)OCCO3)c2ccccc21	4.4*	27.9	0.9	1.4	-1.0	0.4
O=P(Nc1c(Cl)cccc1Cl)(c1ccccc1)c1nc2c(s1)CCCC2 (stereo not drawn)	0.6	-1.2	.	.	.	.
COc1ccc(CN2CCNCC2)cc1	1.1	.	0.2	0.9	-1.0	0.6
O=c1[nH]c(=O)n(-c2cccc(F)c2)c(O)c1/C=C1\C=Nc2ccccc21	1.0	15.2	0.0	5.7*	0.4	0.7
COC(=O)C1=C(c2cccc(OCc3ccccc3)c2)C[C@@H]2CC[C@H]1N2C(=O)NCc1ccccc1C(F)(F)F	-0.7	0.6	-0.3	0.8	-1.3	-0.2
Cc1cccc(-n2c(O)c(C=NCCN3CCCCC3)c(=O)[nH]c2=O)c1	0.2	-1.5	-0.7	-1.9	-0.8	-0.7
CC1(C)CN=C(NCc2ccccc2)S1	1.1	0.7	0.0	-1.2	-0.8	0.4
COc1ccc2c3c([nH]c2c1)C(C)=NCC3	0.2	49.6*	-0.5	-2.1	-1.6	0.3
O=C1CC(=O)N(c2ccc3c(c2)OCO3)C(=O)N1	-0.2	9.3	-0.6	-1.5	-1.1	-0.8
N/C(=N/[N+](=O)[O-])N1CCN(C(=O)c2ccc(Cl)cc2)CC1	2.5	-0.3	0.6	-1.2	-1.7	-2.5
CC1CCCN(c2ccc(C(=O)N3CCC4(CC3)OCCO4)cc2[N+](=O)[O-])C1 (stereo not drawn)	-0.7	2.1	0.7	-2.7	-1.4	-0.7
CC(=NNC(=S)N1CC2CCC(CC2)C1)c1nccs1	-3.8	.	-0.7	4.7	0.1	12.1*
O=c1[nH]c(=O)n(-c2ccc(Br)cc2)c(O)c1C=NCCN1CCCCC1	6.4*	-0.8	0.5	-0.3	-1.2	1.0
COc1c(C)cc(C(=O)C2CCCN(C3CCOCC3)C2)cc1C (stereo not drawn)	1.0	-1.4	3.2	0.5	-1.4	-2.8
Clc1ccc2[nH]c3c(c2c1)CCNC3	2.6	21.2	-0.2	-1.8	0.9*	1.2
CP(=O)(Nc1ccc(Cl)cc1)c1nc2c(s1)CCCC2 (stereo not drawn)	-1.6	69.6*	-0.1	0.8	-1.6	-2.9
Cc1ccc(N2C(=O)/C(=C/N3CCN(C(=O)c4ccco4)CC3)C(=O)NC2=S)cc1C	0.8	-0.5	0.4	-0.3	-0.9	-0.1
CSc1nc(Cl)c(Br)c(N2CC2)n1	4.6*	.	1.0	0.2	-1.1	-1.5
O=C1OC(c2ccc(Br)cc2)=N/C1=C\N1CC2CC(C1)c1cccc(=O)n1C2 (stereo not drawn)	0.3	8.5	-0.3	-2.4	-1.9	0.6
O=c1[nH]c2ccccc2n1C1CCN(C(c2ccnc3ccccc23)c2nnnn2-c2ccc3c(c2)OCCO3)CC1 (stereo not drawn)	.	.	-4.1	-4.1	-2.0	-7.0
CC(N)Cc1c[nH]c2ccc(Cl)cc12 (stereo not drawn)	-0.5	4.7	-0.7	1.5	-0.5	1.5
N[C@@H](Cc1c[nH]c2ccccc12)c1nnc(SCc2ccccc2)o1	-0.5	74.4*	-0.1	-0.2	-1.3	-0.1
CCCN1CC[C@@H]2c3cc(O)ccc3CC[C@@H]21	0.2	0.8	0.2	2.4	-1.2	-0.8
SMILES	DAX1 inh-1	AHR act	DAX1 inh-2	hcDAF-12 act	ssDAF12 agonist	hgDAF-12 ag
O=c1[nH]c(=S)n(C2CC2)c(O)c1C=NCCc1ccccc1	.	1.3	0.3	-0.4	-1.4	0.2
CCC(=Nc1cccc(C(F)(F)F)c1)c1c(O)n(C)c(=O)n(C)c1=O	4.5*	-0.4	0.3	0.4	-0.7	0.0
O=P1(Oc2ccccc2)CC=C[C@H](COCc2ccccc2)O1 (stereo partly drawn)	-0.3	-1.4	0.0	0.0	-1.0	2.5
C=CCc1ccc(OC)cc1	4.5*	-0.6	-0.4	1.5	-1.6	4.0
CCC(=Nc1ccc(OC)cc1OC)c1c(O)n(C)c(=O)n(C)c1=O	-0.3	10.4	-1.7	-0.8	-1.4	-1.6
COc1ccc(-n2nc(C(=O)NCC(=O)N3CCC4(CC3)OCCO4)c3ccccc3c2=O)cc1	0.8	0.7	1.2	5.8*	-0.6	8.3
CN(C)C(=O)Oc1ccnc2cc(Cl)ccc12	5.5*	2.7	-0.7	-1.9	-1.6	-1.5
CC(C(=O)Nc1ccc(Br)cc1C(=O)c1ccccc1)N1CCOCC1 (stereo not drawn)	0.1	-0.3	-1.0	0.2	-1.6	-2.7
COC(=O)C(O)(c1ccc(NC(=O)NC2CCCCC2)cc1)C(F)(F)F (stereo not drawn)	0.9	0.5	1.8	0.9	0.7	11.3*
O=c1c([N+](=O)[O-])cn(O)cc1[N+](=O)[O-]	4.4*	.	-1.0	0.7	-0.7	5.0
CC1(C)CN=C(Nc2nc3ccccc3s2)S1	3.4	25.4	3.0	5.4	1.5*	9.7
C#C[C@]1(O)CCC2C3C(=O)C=C4C=CCC[C@]4(C)C3CC[C@@]21C (stereo partly drawn)	.	.	-2.1	-0.6	-1.5	-1.0
O=C1N[C@@H](Cc2ccccc2)C(=O)N2[C@H]1C[C@H]1c3ccccc3N(OOSc3ccccc3)[C@H]12	0.7	-5.2	0.9	1.3	-1.2	-0.1
O=C1NC(=S)N(c2ccc(Br)cc2)C(=O)/C1=C/N1CCN(C(=O)c2ccco2)CC1	4.7*	8.9	0.0	0.6	-1.2	1.2
O=C1OC(c2ccc(Cl)cc2)=N/C1=C\N1CC2CC(C1)c1cccc(=O)n1C2 (stereo not drawn)	1.9	7.2	-0.3	-0.9	1.6*	5.1
COc1ccc2cc(C(=O)C3CCCN(C4CCOCC4)C3)ccc2c1 (stereo not drawn)	0.9	4.9	4.4*	2.9	-1.8	-2.8
Nc1ccc(Cl)c(Cl)c1	0.2	.	0.2	0.4	1.1*	1.8
c1ccc2c(N3CCNCC3)nsc2c1	-1.0	3.2	-1.8	0.2	-1.5	-3.7
